Out of some 310,000 compounds screened, about 14,000 (4.5%) showed an effect of 50% or more. The effect is printed as a negative number. The entries come from a sample that favours strong results as a whole.
target: human ether-à-go-go-related gene (hERG) potassium channel (human, UniProt Q12809); assay: primary screen, population patch clamp on CHO cells stably expressing hERG; higher = less effect of the substance
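Further: peak tail current of the secondary pulse compared with the same well before compound.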

Chain of human ether-à-go-go-related gene (hERG) potassium channel (Q12809 whole entry, looked up): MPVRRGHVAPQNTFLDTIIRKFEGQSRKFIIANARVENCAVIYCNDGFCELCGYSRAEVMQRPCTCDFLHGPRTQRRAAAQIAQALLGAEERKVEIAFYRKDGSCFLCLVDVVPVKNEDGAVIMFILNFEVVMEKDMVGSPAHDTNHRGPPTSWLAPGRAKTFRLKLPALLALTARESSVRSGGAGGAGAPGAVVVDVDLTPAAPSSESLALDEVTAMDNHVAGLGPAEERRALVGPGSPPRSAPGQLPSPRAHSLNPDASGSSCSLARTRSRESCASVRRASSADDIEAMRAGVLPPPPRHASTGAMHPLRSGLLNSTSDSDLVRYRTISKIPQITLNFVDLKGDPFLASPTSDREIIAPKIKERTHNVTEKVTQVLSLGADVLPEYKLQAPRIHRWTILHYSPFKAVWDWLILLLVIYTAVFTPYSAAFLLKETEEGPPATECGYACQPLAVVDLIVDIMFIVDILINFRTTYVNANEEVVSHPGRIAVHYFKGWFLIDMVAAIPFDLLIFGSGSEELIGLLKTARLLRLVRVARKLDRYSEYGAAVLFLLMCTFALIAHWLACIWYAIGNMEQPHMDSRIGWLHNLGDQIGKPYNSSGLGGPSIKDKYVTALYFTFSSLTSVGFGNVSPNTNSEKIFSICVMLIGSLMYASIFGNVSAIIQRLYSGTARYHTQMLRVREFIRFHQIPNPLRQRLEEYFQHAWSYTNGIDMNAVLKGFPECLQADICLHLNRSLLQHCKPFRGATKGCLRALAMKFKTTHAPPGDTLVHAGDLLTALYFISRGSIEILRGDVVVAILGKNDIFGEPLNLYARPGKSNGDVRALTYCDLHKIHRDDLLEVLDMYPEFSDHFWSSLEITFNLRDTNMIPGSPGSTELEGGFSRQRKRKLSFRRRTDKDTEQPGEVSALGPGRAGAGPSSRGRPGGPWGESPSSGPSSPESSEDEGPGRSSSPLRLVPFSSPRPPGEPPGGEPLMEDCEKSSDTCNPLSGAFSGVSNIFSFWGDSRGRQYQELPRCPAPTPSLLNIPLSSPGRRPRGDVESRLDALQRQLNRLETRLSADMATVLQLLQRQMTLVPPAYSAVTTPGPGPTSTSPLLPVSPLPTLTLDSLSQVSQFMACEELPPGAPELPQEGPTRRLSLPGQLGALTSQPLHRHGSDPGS

Compound | hERG current change (%, negative = inhibition) at 10uM
COc1cc(COCC(O)CN2CCN(Cc3ccccc3)CC2)cc(OC)c1OC.Cl (stereo not shown) | -39.1%
O=C(c1cc([N+](=O)[O-])cc([N+](=O)[O-])c1)N(Cc1nnc(-c2ccccc2Cl)o1)C1CC1 | -36.8%
Cn1c(=O)c2c(ncn2CC(=O)N2CCN(c3ccc([N+](=O)[O-])cc3)CC2)n(C)c1=O | -72%
O=C1NC(=O)C(Nc2cccc3ccccc23)S1 (stereo not shown) | 7.89%
Cc1c(CN2CCc3c([nH]c4ccccc34)C2CC(C)C)cnn1C (stereo not shown) | -36%
Cc1cc(C)n(-c2cc(N3CCN(S(=O)(=O)c4ccc5ccccc5c4)CC3)ccc2[N+](=O)[O-])n1 | -1.13%
COc1ccccc1/C=C(/C#N)C(=O)O | 18.5%
O=C(c1ccc2c(c1)N(Cc1ccccc1)CCS2)N1CCC2(CC1)OCCO2 | -56.1%
CCOc1ccc(/C=N/Nc2cc(C)nc(N3CCOCC3)n2)cc1 | 3.47%
CCC1C=C(c2ccccc2)C=CN=C1N(CC)CC (stereo not shown) | -61.6%
CCC1CCCCN1CCn1c(=S)[nH]c2cc(OC)c(OC)cc2c1=O (stereo not shown) | -25.4%
O=C(c1cnn2c(C(F)(F)F)cc(-c3ccc(F)cc3)nc12)N1CCc2ccccc2C1 | -3.83%
Cc1ccnc(NS(=O)(=O)c2ccc(NC(=O)Cc3ccccc3)cc2)n1 | 5.26%
CC(C)C1NC(=S)N(Cc2ccccc2)C1=O (stereo not shown) | 5.2%
COc1ccc(N2CCN(C(CNS(=O)(=O)c3cccs3)c3cccnc3)CC2)cc1 (stereo not shown) | -72.5%
Cn1c(Cl)nc2c1c(=O)n(Cc1cccc(Br)c1)c(=O)n2C | -35.3%
O=C(CN1C(=O)NC2(CCOc3ccccc32)C1=O)c1ccc(Cl)cc1 (stereo not shown) | -43.5%
N#Cc1nc(COc2ccc(F)cc2)oc1NCCN1CCOCC1 | -12.9%
Cc1ccc(S(=O)(=O)N2CCN(C(=O)c3cc(=O)c4ccccc4o3)CC2)cc1 | -55%
COc1cc(CN(C)CCc2ccccn2)cc(OC)c1OC.O=C(O)C(=O)O | -11.6%
CC1CCCCN1C(=O)Cc1ccc(Cl)cc1 (stereo not shown) | -11.1%
CCC1C(c2ccccc2)NC(c2ccccc2)CC1(O)c1ccc(F)cc1.Cl (stereo not shown) | 11.4%
COC(=O)Cc1c(C)c2ccc(OC3CCCCC3=O)c(C)c2oc1=O (stereo not shown) | 3.77%

Compound | hERG current change (%, negative = inhibition) at 10uM
Cc1cc(N2CCN(c3ccccc3)CC2)nc(-c2ccccc2)n1 | -30.9%
S=C(Nc1ccccn1)NC1CCCC1 | -17.6%
CN1CCC(OC(=O)c2cc3cc(Cl)cc(Cl)c3oc2=O)CC1 | -17.8%
CCOc1ccc(CNc2ccc3c(c2)ncn3C(C)(C)C)cc1 | -58.6%
O=C(CSc1nnc(CN2CCCCC2)n1-c1ccccc1)c1ccc2c(c1)OCO2 | -25.4%
Cc1cccc(Nc2nc(N)nc(CN3CCC(C)CC3)n2)c1C | -37.6%
CCOCCCNC(=O)c1c(C)c(C(=O)OCC)n(C)c1C | 15.3%
Cc1ccc(-c2ccc(CO)o2)cc1N | 9.48%
COCCN1C=C2C(=O)C(C)(OC(=O)CCc3ccccc3)C(=O)C=C2C=C1c1ccc(C#N)cc1 (stereo not shown) | -72.4%
COc1cccc(-c2nc3ccc(O)cc3c(=O)o2)c1 | 1.21%
Cc1ccnc(NC(=O)c2ccc(Cl)c(S(=O)(=O)N3CCCC3)c2)c1 | -15.7%
Cc1cc(C)nc(NC2=NCCN2C(=O)NC2CCCCC2)n1 | -17.7%
CCOCCCN(C)C1CCN(C(=O)c2oc3ccccc3c2NC(=O)COc2ccc(F)cc2)CC1 | -80.1%
CCCC1CCC(c2nc(-c3cccnc3)no2)CC1 (stereo not shown) | 2.03%
COc1ccccc1OCC(=O)N(Cc1nnc(-c2ccccc2Cl)o1)C1CC1 | -44.2%
Cc1cc2cc(CNC(=O)c3cccc([N+](=O)[O-])c3)ccc2[nH]1 | -25.3%
Cc1nn(C)c(C)c1/C=N/NC(=O)c1csc2ccccc12 | -2.45%
CCOc1ccc2c(c1)C(c1cccs1)=NNC(c1cccnc1)=N2 | -65.4%
CC(=O)N1CCN(CC(=O)Nc2cc([N+](=O)[O-])ccc2Cl)CC1 | 15.5%
CCC(CC)CN1C(N(C)C)=NC[C@@H]1CC(C)C | -4.65%
CC1=CC(C)(C)N(C(=O)CSc2nnc(N)s2)c2cc(C)c(C)cc21 | -6%
CC(C)C[C@@H](CO)N1CCN(C)CCC1=O | -4.26%
Cn1c(=O)c2c(nc(Br)n2CCCc2ccccc2)n(C)c1=O | -9.05%

Compound | hERG current change (%, negative = inhibition) at 10uM
CN(C)c1ccc(/C=N/NC(=O)c2ccc(-n3cnnn3)cc2)cc1 | 10.8%
O=C(NCC1CCCO1)c1ccc(Oc2ccc([N+](=O)[O-])cc2Cl)cc1 (stereo not shown) | -41.6%
CC(Sc1nc2cc([N+](=O)[O-])ccc2n1-c1cccc(C(F)(F)F)c1)C(=O)NC(N)=O (stereo not shown) | 13.6%
Cc1cc(NCCCN(C)C)n2c(nc3ccccc32)c1C#N | -1.49%
CCOC(=O)c1nc(Nc2ccc(C(=O)OC)cc2)c2ccccc2n1 | 0.323%
COc1cc(NC2c3ccccc3C(=O)N2Cc2ccc3c(c2)OCO3)cc(OC)c1 (stereo not shown) | -22.4%
O=C(Nc1ccc(Br)cc1)c1cccc(OC(=S)N2CCOCC2)c1 | 17%
Cc1ccc(-n2nnnc2-c2cnc(N3CCCC3)nc2C(F)(F)F)cc1 | -9.95%
CCOc1ccc2nc(N(CCCN(C)C)C(=O)c3ccc(C(=O)c4ccccc4)cc3)sc2c1.Cl | -35.5%
Cc1ccc(C)c(S(=O)(=O)N2CCCC2CNC(=O)C(=O)NCc2ccco2)c1 (stereo not shown) | -54.2%
COc1ccc(/C=N/NC(=O)c2ccc(Br)cc2)cc1CN1CCOCC1 | -64.8%
CCOc1ccc2ncc(S(=O)(=O)c3ccccc3)c(N3CCC4(CC3)OCCO4)c2c1 | -42.4%
COc1ccc(NC(=O)/C(N=Nc2cc(S(=O)(=O)Nc3ccc(OC)cc3)ccc2OC)=C(\C)O)cc1 | 24.2%
COc1ccc(NC(=O)CN2CCC(C(N)=O)(N3CCCCC3)CC2)cc1 | 0.362%
c1cc2c3c(cccc3c1)C(N1CCOCC1)=N2 | -31%
COc1cccc(NC(=O)CCNS(=O)(=O)c2ccc3c(c2)CC(C)N3C(=O)C2CC2)c1 (stereo not shown) | -5.18%
CCN(CC)CCNC(=O)c1cn(-c2ccccc2)nc1-c1cccs1.Cl | -69%
Cc1cc(C(=O)N/N=C/c2ccco2)c2ccccc2n1 | 1.37%
CCCc1ccc2oc(C(=O)N(C)Cc3cnccn3)c(C)c2c1 | -10.9%
O=[N+]([O-])c1ccc(C2CN=C(Nc3ccccc3)S2)cc1 (stereo not shown) | -60.2%
O=[N+]([O-])/C=C/c1cn(Cc2ccc(Cl)cc2)c2ccccc12 | 2.65%
Cn1c(=O)[nH]c(=O)c2c1nc(N1CCNCC1)n2Cc1cccc2ccccc12 | -16.4%
O=C(CNC(=O)OCc1ccccc1)Nc1ccc(Br)cc1C(=O)c1ccccc1Cl | -40.5%

Compound | hERG current change (%, negative = inhibition) at 10uM
CC(C)CNC(=S)NC1CC2CCCC(C1)N2Cc1cccs1 (stereo not shown) | -34.8%
O=C(Nc1ccccc1)/C(=C/c1ccc([N+](=O)[O-])cc1)NC(=O)c1ccco1 | 6.42%
COc1ccccc1N1CCN(C(=O)c2cc(=O)c3cc(C)cc(C)c3o2)CC1 | -27.3%
O=C(CCc1ccc(F)c(F)c1)NC1CCCN(Cc2ccc(Cl)cc2)C1 (stereo not shown) | -66%
C#CCn1ccc(O)c(Cc2c(F)cccc2Cl)c1=O | 8.2%
Cl.c1ccc(CCn2nnnc2CN2CCN(C3CCCC3)CC2)cc1 | -3.4%
CS(=O)(=O)NCC(c1cccnc1)N1CCN(c2ccccc2F)CC1 (stereo not shown) | -9.77%
Cc1ccc(SCCc2cc[n+](CC(=O)c3ccccc3)cc2)cc1 | -70.5%
Cc1ccc2c(c1)N(Cc1cccc(C#N)c1)C=NS2(=O)=O | 9.38%
Cc1ccccc1Nc1nc(N)nc(CN2CCN(Cc3ccc4c(c3)OCO4)CC2)n1 | -68%
CCN(CC)CCCN(Cc1cc2cc3c(cc2[nH]c1=O)OCO3)C(=S)NCCOC | 5.4%
CCc1ccc(NC(=S)NCc2ccccc2)cc1 | 3.91%
COCCN(CC(=O)Nc1cc(Cl)ccc1-n1cncn1)Cc1nc2ccccc2c(=O)[nH]1 | -43%
Cn1c(-c2ccccc2)cc2ccccc21 | 9.39%
COc1ccc2sc(N(CCCN(C)C)C(=O)c3ccc(C(=O)c4ccccc4)cc3)nc2c1.Cl | -77.3%
COc1ccc(-c2cc(C(=O)NCC3CCCO3)c3ccccc3n2)c(OC)c1 (stereo not shown) | -0.667%
Cc1oc2ccccc2c1CNC(=O)N(C)C | 14.2%
CC(=O)c1ccc(NC(=O)C(C)OC(=O)c2ccc(NS(=O)(=O)c3ccc(F)c(F)c3)cc2)cc1 (stereo not shown) | -6.98%
COc1ccc(/C=C2\CCc3ccccc3C2=O)cc1Cn1cccn1 | 2.14%
Cc1ccc(-n2nc(C)c3c(C)c(CCC(=O)Nc4ccc(CN5CCCC5)cc4)c(C)nc32)cc1 | -60.2%
Cc1cccc(Nc2nc(-c3c(C)nc4ccccn34)cs2)c1 | 0.479%
COc1ccc(OC)c(NC(=O)[C@@H]2CCCN2C(=O)c2cccs2)c1 | -2.19%

Source: publication PMC4336329 (PLoS ONE, 2015)
